# Activity calls are given as the source filed them. The calls were made as follows: active = hit-call score of the fitted dose curve at least 0.9, where 1 is the maximum; inactive = score below 0.9.
# Read-out: Secreted IgG (sIgG), gene 3500
# Assay: BSK_BT_sIgG: BioMAP Diversity Plus: BT Assay for Secreted IgG (sIgG) Biomarker Activity (AID 2284226)
# Conditions: primary human B cells with PBMC
# Method: BSK_BT is a cell-based, multiplexed-readout assay that uses B cell and peripheral blood mononuclear cells, a human vascular primary cell co-culture, with measurements taken at 24 hours after chemical dosing in a microplate: 96-well plate.BSK_BT_sIgG is an assay component measured in the BSK_BT assay. It measures secreted IgG related to regulation of gene expression using ELISA technology.Data from the assay component BSK_BT_sIgG was analyzed at the endpoint, BSK_BT_sIgG, in the positive analysis fitting direction relative to DMSO as the negative control and baseline of activity. Using a type of cytokine quantitation reporter, gain or loss-of-signal activity can be used to understand protein changes. To generalize the intended target to other relatable targets, this assay endpoint is annotated to the 'immunoglobulin' intended target family, where the subfamily is 'IgG'.
# The levels of cell surface (or secreted, indicated by the prefix "s") biomarker endpoints were measured by ELISA. Overt cytotoxicity to cells in confluent adherent cultures (all systems other than the BT system) was assessed by measuring total protein levels using sulforhodamine B (SRB) staining in parallel cultures at the time of biomarker measurements, indicated as SRB endpoints. For proliferation assays for adherent cell types, individual cell types are cultured at sub-confluence and relative cell numbers quantified by SRB staining at time points optimized for each system (48 h: 3C and CASM3C systems; 72 h: BT and HDF3CGF systems; 96 h: SAg system). SRB was performed by staining cells with 0.1% SRB after fixation with 10% TCA and reading wells at 560 nm.Viability and proliferation of PBMC (T cells) was quantified by Alamar Blue reduction for the SAg and BT systems. For PBMC viability (referred to as PBMC Cytotoxicity within the assay endpoint names), cells were plated (75,000/well in a 96-well plate) and then chemical samples added for 1 h before addition of activators, SEB and TSST-1 (20 ng/mL final concentration each). Cells were incubated for 90 h. Then, Alamar Blue (20 uL/well) (Invitrogen, Cat DAL1100) was added for 6 h, and the plates were read with a fluorescence microplate reader at 546/580 nm (excitation/emission). For PBMC proliferation, cells were plated and activated as above but incubated for only 16 h prior to addition of Alamar Blue. Plates were read after 6 h.
SMILES,outcome,AC50
NC(=S)Nc1ccccc1,inactive,–
ClC1=C(Cl)[C@]2(Cl)[C@H]3[C@H]([C@H]4C=C[C@H]3C4)[C@@]1(Cl)C2(Cl)Cl,–,7.53 µM (active)
O=Cc1cccc(Oc2ccccc2)c1,inactive,–
COP(=S)(OC)Oc1c(Cl)cc(C)cc1Cl,–,22.9 µM (active)
Nc1ncc([N+](=O)[O-])s1,inactive,–
COc1cc(OC)nc(NC(=O)NS(=O)(=O)c2ncccc2C(=O)N(C)C)n1,inactive,–
Nc1cccc2ccccc12,inactive,–
BrCCBr,inactive,–
COP(=S)(OC)Oc1ccc(S(=O)(=O)N(C)C)cc1,–,9.48 µM (active)
COC(=O)c1sccc1S(=O)(=O)NC(=O)Nc1nc(C)nc(OC)n1,inactive,–
O=[N+]([O-])c1ccc2c3c(cccc13)CC2,inactive,–
ClC(Cl)=C(Cl)C(Cl)=C(Cl)Cl,inactive,–
CCNc1nc(NC(C)(C)C)nc(SC)n1,–,26.7 µM (active)
CC(C)CCCCCCOC(=O)c1ccccc1C(=O)OCCCCCCC(C)C,inactive,–
O=C(O)C(F)(F)C(F)(F)C(F)(F)C(F)(F)C(F)(F)C(F)(F)C(F)(F)C(F)(F)C(F)(F)C(F)(F)F,inactive,–
CC(C)c1ccc(CO)cc1,inactive,–
COC[C@H](C)N(C(=O)CCl)c1c(C)csc1C,inactive,–
CCSC(C)CC1CC(=O)C(C(CC)=NOC/C=C/Cl)=C(O)C1 (stereo not given),inactive,–

SMILES,outcome,AC50
Nc1ccc(-c2ccc(N)c(Cl)c2)cc1Cl,–,6.09 µM (active)
CC1(C)Cc2cccc(O)c2O1,inactive,–
Oc1c(I)cc(I)cc1I,inactive,–
CCOC(=O)/C=C(C)/C=C/C[C@@H](C)CCCC(C)C,–,20 µM (active)
CCCCCCCCC(=O)NCc1ccc(O)c(OC)c1,inactive,–
O=C(O)C(F)(F)C(F)(F)C(F)(F)C(F)(F)C(F)(F)C(F)(F)F,inactive,–
O=C(O)CCC(F)(C(F)(F)F)C(F)(F)F,inactive,–
COP(=S)(OC)Oc1ccc(Sc2ccc(OP(=S)(OC)OC)cc2)cc1,–,28.9 µM (active)
CC(=O)C(Cl)C(=O)N(C)C (stereo not given),–,20 µM (active)
OCc1ccco1,–,26.1 µM (active)
CCCCC(CC)CO[N+](=O)[O-] (stereo not given),inactive,–
CCOP(=S)(OCC)Oc1ccc(S(C)=O)cc1 (stereo not given),inactive,–
CCOP(=S)(OCC)SCCS(=O)(=O)CC,inactive,–
O=S(=O)(c1ccc(Cl)cc1)c1ccc(Cl)cc1,inactive,–
C(=NC1CCCCC1)=NC1CCCCC1,–,1.82 µM (active)
O=C(OC1CCCCC1)c1ccccc1C(=O)OC1CCCCC1,–,34.2 µM (active)
COP(=S)(OC)Oc1cc(Cl)c(Cl)cc1Cl,–,34.3 µM (active)

# — PubChem BioAssay (EPA / NIEHS)
